High-throughput results from PubChem BioAssay.
D1 antag: human D1 dopamine receptor antagonism | HEK293 TREx D1 cells, calcium flux, dopamine EC80; stronger effect = lower value | activity change, negative = inhibition, % at 10 µM | 3.2% of 360,000 active | AID 504652; in the data active = activity change below about -30%
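HEK293 T-REx cells expressing inducible, force-coupled D1 receptor; no-wash Ca dye, 30–90 min RT. Cmpd → 180 s read at 1 Hz → EC80 DA → 180 s read.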
D1 agonist: human D1 receptor agonism | P21728 | HEK293 T-REx D1 cells, calcium flux, agonist mode | activation, % at 2 µM | 1% of 360,000 active | AID 504660
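Tetracycline-induced HEK293 TREx D1 cells, force-coupled to calcium signalling, were dye-loaded with a no-wash calcium kit. Compound was pin-added after a 10 s baseline. Fluorescence was read kinetically at 1 cycle/s for 180 s, with calcium rises flagged as agonism.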
D1 PAM: enhances dopamine response at the human D1 receptor; P21728; HEK293 TREx D1 cells, calcium flux, dopamine EC20 potentiation; potentiation, % at 10 µM; 0.036% of 360,000 active; in the data active = potentiation above about 30%
TRHR ag: activates the human TRH receptor | P34981 | TRHR cells, calcium flux fluo-8, FDSS agonist mode | activation, % at 2 µM | 0.18% of 360,000 active | AID 493084
Target sequence (P34981 whole entry, looked up): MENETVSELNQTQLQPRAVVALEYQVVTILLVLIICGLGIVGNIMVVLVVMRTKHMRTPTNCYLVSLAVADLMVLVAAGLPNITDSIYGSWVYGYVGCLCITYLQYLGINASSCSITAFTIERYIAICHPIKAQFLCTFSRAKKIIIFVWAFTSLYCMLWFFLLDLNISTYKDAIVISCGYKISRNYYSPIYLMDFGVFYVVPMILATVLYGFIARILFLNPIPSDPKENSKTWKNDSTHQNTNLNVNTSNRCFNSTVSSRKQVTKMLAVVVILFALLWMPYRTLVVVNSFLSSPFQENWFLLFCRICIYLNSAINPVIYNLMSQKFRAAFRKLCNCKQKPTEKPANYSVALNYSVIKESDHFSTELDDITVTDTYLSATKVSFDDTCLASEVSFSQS
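TRHR-expressing cells, plated overnight in medium with 10% serum, were loaded with fluo-8 calcium dye at room temperature. After a 10 s baseline, library compound was pin-added and calcium release was recorded kinetically (ex 480/em 530) as agonist response.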
TRHR PAM: allosteric enhancers of human TRH receptor. TRHR cells, fluo-8 calcium fluorescence, EC20 TRH enhancement. 0.66% of 360,000 active. enhancement, % at 2 µM. P34981; in the data active = enhancement above about 30%
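TRHR-expressing cells loaded with fluo-8 calcium dye were read kinetically (ex 480/em 530) during compound addition, then stimulated with an EC20 of TRH (10 nM final). Enhancement of the Gq-mediated intracellular calcium response was scored.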
Each line names hits and unclear results; the compound was inactive in the other large screens; ! = not confirmed by another sample. This is a sample that favours compounds with a hit; in the whole collection about 4.7% have one here. Cut-off read from the data, not from the text of the source, unless noted: active = activation above about 30%; inactive = the rest.

CC1CCCCN1C(=O)CSc1nc(-c2ccccc2)cn1N (configuration not stated)	none
CCc1ccc(-n2c(=O)c3c4c(sc3n(CC(=O)c3ccc(F)cc3)c2=O)CCC4)cc1	none
Oc1c(Br)cc(Br)cc1-c1nc2ccccc2s1	D1 antag -30.1
CC(C)(C)S(=O)(=O)c1cnc(-c2ccc(Cl)cc2)nc1N	none
CCOC(=O)CSc1nc(C)c(C(=O)OCC)s1	D1 antag -35
Cc1ccc(-n2nnnc2SCC(=O)Nc2sccc2C#N)cc1	D1 antag -66
O=S(=O)(NCC(c1ccco1)N1CCN(c2ccc(F)cc2)CC1)c1ccc(F)cc1 (configuration not stated)	D1 antag -33.6
COC(CN(C)C(=O)c1cn(C)c2ccc(S(=O)(=O)N(C)C3CCCCC3)cc2c1=O)OC	TRHR PAM 30.5
Cc1cc(C)n(Cc2ccc(C(=O)Nc3cccc(Br)c3)o2)n1	D1 agonist 38
COc1cccc(S(=O)(=O)N2CCN(S(=O)(=O)c3ccc4c(c3)OCCO4)CC2)c1	none
O=C(CN1CCN(Cc2ccccc2Cl)C1=O)NCCc1ccc(Cl)cc1	D1 antag -33.3
OC(CNCc1cccs1)c1ccccc1 (configuration not stated)	D1 antag -41
COc1ccc(C(=O)O)cc1S(=O)(=O)Nc1cccc(C)c1	none
CCC1CN(C(=O)N2CCC(C(=O)NCc3cccc(F)c3)CC2)c2cc(C)ccc2O1 (configuration not stated)	none
CCOc1ccc2c(c1)c(=O)c(S(=O)(=O)c1ccc(Cl)cc1)cn2Cc1ccccc1C	TRHR PAM 40.3
CCOc1ccc(/C=N/NC(=O)C(O)c2ccccc2)c(O)c1 (configuration not stated)	D1 antag -33
Cc1ccc(Cl)cc1N1CCN(C(=O)COc2cc(=O)n(C)c3ccccc23)CC1	none
COc1ccc(Cl)cc1NC(=O)CCc1c(C)nc2c(c1C)c(=O)n(C)c(=O)n2C	none
COc1cc(-c2noc(-c3cc4cccc(C)c4oc3=O)n2)cc(OC)c1OC	none
O=C(C1CC(Cl)CN1S(=O)(=O)c1ccc(Cl)cc1)N1CCOCC1 (configuration not stated)	D1 antag -36
CC(C)(C)C(=O)NC(=S)NNC(=O)c1ccc(Cl)cc1Cl	D1 agonist 397.1, TRHR ag 102.1
CCCCOC(=O)c1ccc(NC(=O)c2cc(-c3cccs3)on2)cc1	none
COc1cccc(C2CC(c3cccs3)=NN2S(C)(=O)=O)c1 (configuration not stated)	none
CCOC(=O)Cc1c(C)nc2cc(-c3ccc(C(C)(C)C)cc3)nn2c1C	D1 antag -39
O=C(COc1ncnc2ccccc12)Nc1ccc(Cl)c(S(=O)(=O)N2CCOCC2)c1	D1 antag -38
COc1ccc(-c2nc3n(n2)C(c2ccc(OC)c(OC)c2)C(C(=O)Nc2cccnc2)=C(C)N3)cc1 (configuration not stated)	none
O=C(Cc1nnc(CNC(=O)c2ccccc2)o1)Nc1cc(C(F)(F)F)ccc1Cl	none
CCc1ccc(/C=C/C(=O)c2ccc(S(=O)(=O)N(C)C)cc2)cc1	D1 antag -62, D1 agonist 50
C/C(=N/OCC(=O)Nc1ccccc1)c1cccs1	D1 agonist 31.4
CCc1ccccc1NC(=O)C(=O)NCC(c1cccnc1)N1CCc2ccccc21 (configuration not stated)	none
O=C(CNS(=O)(=O)c1ccccc1Br)OCC(=O)N1CCc2ccccc21	D1 antag -57
O=[N+]([O-])c1c(NCCCO)cc(Sc2ccc(Cl)cc2)c2nonc12	D1 antag -40.0
CCOc1ccc(N2C(=O)CC(NC3CCN(C(=O)c4cccs4)CC3)C2=O)cc1 (configuration not stated)	D1 agonist 79
CC(C(=O)Nc1ccc2c(c1)OCO2)c1ccc([N+](=O)[O-])cc1 (configuration not stated)	D1 agonist 112
COc1ccc(-n2cc(-c3ccccc3)c3c(N4CCN(CCO)CC4)ncnc32)cc1	D1 antag -36
Cc1ccc(N=C2NC(=O)/C(=C/c3cn(C)c4ccccc34)S2)cc1C	D1 antag -98.5, D1 agonist 54.1
CN(C)C(CNc1ccc(C(F)(F)F)cn1)c1ccccc1 (configuration not stated)	none
CCCCNC(=O)c1cc2c(=O)n3cccc(C)c3nc2s1	none
COc1ccc(N2C(=O)NC(NS(=O)(=O)c3ccccc3)(C(F)(F)F)C2=O)cc1 (configuration not stated)	none
COc1ccc(N2C(S)=C(C#N)C(=O)NC2c2ccc(OC)c(OC)c2)cc1 (configuration not stated)	TRHR PAM 30.1
CCS(=O)(=O)N1CCC(C(=O)NCCCN2CCN(c3ccccc3F)CC2)CC1	D1 antag -75.2
Cc1ccc(S(=O)(=O)/N=C2/NC(=O)/C(=C/c3cccnc3)S2)cc1	D1 antag -35
Cc1ncc(CN2CCCCC2C(=O)Nc2ccc(Oc3ccccc3)nc2)cn1 (configuration not stated)	none
Cc1cc(NCc2ccccc2)nc(N2CCOCC2)n1	D1 antag -91
Cc1ccc(-c2noc(-c3cccnc3N(C)Cc3ccc(Cl)cc3)n2)cc1	none
Cc1ccc(C)c(Cn2c(=O)n(CCCCCC(=O)NCc3ccc4c(c3)OCO4)c(=O)c3sccc32)c1	none
CCOC(=O)COc1ccc(S(=O)(=O)c2ccc(OCC(=O)OCC)cc2)cc1	none
CC(C)C(=O)OCCN=C1NS(=O)(=O)c2ccccc21	D1 antag -36.3
CC(=O)c1cccc(NC(=O)CSc2nc(=O)n(Cc3ccco3)c3c2CCC3)c1	none (no result: D1 antag)
Cc1cc(C)cc(OCC(=O)OCCN2C(=O)c3ccccc3C2=O)c1	TRHR PAM 39.3
CCCS(=O)(=O)c1nc(S(=O)(=O)c2ccc(C)cc2)c(NCc2ccccc2Cl)s1	none
Cn1nnnc1Sc1ncnc2scc(I)c12	none
CCCC(=O)N1c2nc(C(C)C)nn2C2(CCCCC2)[C@@H]2CCCC[C@@H]21	none
CCc1nc2ccc(C(=O)Nc3nnc(C)s3)cc2nc1CC	D1 antag -42
Cc1ccc(CNC(=O)c2c(-c3ccccc3Cl)noc2C)o1	none
COc1ccc(/C=N/Nc2ccc([N+](=O)[O-])cc2)cc1O	D1 agonist 31.0
Cc1ccccc1Nc1c(-c2c[nH]c3ccccc23)nc2cccc(C)n12	D1 agonist 33
CN(Cc1ccccc1)c1nc(-c2ccc(F)cc2)cc(C(F)(F)F)n1	none
CCCN(CCC)CCCNC(=O)c1nn(C)c2c1CS(=O)(=O)c1ccccc1-2	none
C/C=N/NC(=O)CCNC(=O)c1ccccc1	TRHR PAM 33
